HP1b binding inh: HTS for Inhibitors of HP1-beta Chromodomain Interactions with Methylated Histone Tails; AlphaScreen HP1-beta / biotin-H3K9me3 peptide binding; Chromobox protein homolog 1 (Homo sapiens), P83916; Potency, µM (doses to about 114 µM), for inactives: at the highest dose activity change, negative = inhibition, actives largely listed as inhibitors; 390,000 tested, 0.56% active; also: potency is read from the fitted curve at half-maximal effect; nearly all actives have a fitted effect of over 70% in size
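Compound inhibition of the preformed complex between 50 nM HP1-beta and 50 nM biotinylated H3K9me3 peptide was read by AlphaScreen. Buffer was PBS pH 7.4 with 0.01% Tween-20. Incubations ran 30 min at room temperature, with 10 ug/mL donor/acceptor beads.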
VDR inh: Inhibitors of the vitamin D receptor (VDR): qHTS; Vitamin D3 receptor (Homo sapiens), P11473; 400,000 tested, 0.93% active; Potency, µM, without a hit: max response, negative = inhibition, actives largely listed as inhibitors; VDR-SRC2-3 peptide fluorescence polarization, 2 h; also: potency is read from the fitted curve at half-maximal effect; % is scaled to controls: 0 for no effect and ±100 for the full control effect
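The screen uses fluorescence polarization to detect compounds that interfere with recruitment of the SRC2-3 coactivator peptide to VDR; plates are read after 2 h at room temperature.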
PLK1 PBD block: qHTS for Inhibitors of PLK1-PDB (polo-like kinase 1 - polo-box domain): Primary Screen; Serine/threonine-protein kinase PLK1 (Homo sapiens), P53350; Plk1 PBD binding of FITC phosphopeptide, fluorescence polarization; Potency, µM, for the others: max response, negative = inhibition, actives largely listed as inhibitors; 360,000 tested, 2.8% active; also: potency is read from the fitted curve at half-maximal effect; series mostly up to about 57 µM; % is scaled to controls: 0 for no effect and ±100 for the full control effect; nearly all actives have a fitted effect of over 65% in size
Target sequence (P53350 whole entry, looked up, the tested form may be a part): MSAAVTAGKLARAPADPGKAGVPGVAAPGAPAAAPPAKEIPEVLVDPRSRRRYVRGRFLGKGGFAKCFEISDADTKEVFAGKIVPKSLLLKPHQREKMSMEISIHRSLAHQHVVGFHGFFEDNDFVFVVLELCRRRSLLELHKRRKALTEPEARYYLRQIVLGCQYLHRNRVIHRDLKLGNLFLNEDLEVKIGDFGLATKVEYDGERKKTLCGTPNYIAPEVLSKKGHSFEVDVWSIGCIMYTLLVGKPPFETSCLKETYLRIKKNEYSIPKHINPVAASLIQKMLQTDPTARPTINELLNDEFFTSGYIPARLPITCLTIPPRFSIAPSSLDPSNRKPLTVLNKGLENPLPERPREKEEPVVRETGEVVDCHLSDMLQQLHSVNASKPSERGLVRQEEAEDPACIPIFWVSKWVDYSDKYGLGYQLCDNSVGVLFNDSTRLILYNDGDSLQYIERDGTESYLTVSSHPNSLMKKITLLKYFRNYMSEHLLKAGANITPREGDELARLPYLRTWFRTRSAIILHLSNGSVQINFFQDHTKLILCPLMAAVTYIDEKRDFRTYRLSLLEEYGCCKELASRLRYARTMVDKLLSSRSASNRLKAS
BAZ2B inh: qHTS Assay for Inhibitors of BAZ2B. Potency, µM (titrated, usually from 114 µM), without a hit: top-dose activity change, negative = inhibition, usual class: inhibitors. Bromodomain adjacent to zinc finger domain protein 2B (Homo sapiens), Q9UIF8. AlphaScreen BAZ2B-H3K14Ac peptide displacement. 360,000 tested, 4.4% active; also: potency is read from the fitted curve at half-maximal effect; % is scaled to controls: 0 for no effect and ±100 for the full control effect; nearly all actives have a fitted effect of over 60% in size
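Complex of BAZ2B and biotin-H3K14Ac (50 nM apiece) forms over 30 min at RT, then faces library compounds up to 110 uM for another 30 min; AlphaScreen beads added, 20 min dark incubation, luminescence read.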
G9a block: qHTS Assay for Inhibitors of Histone Lysine Methyltransferase G9a. Potency, µM (doses to about 102 µM), without a hit: at the highest dose activity, negative = inhibition, most hits filed as inhibitors. 350,000 tested, 8.8% active. G9a H3K9 monomethylation, AlphaScreen, 2 h; also: potency is read from the fitted curve at half-maximal effect; % is scaled to controls: 0 for no effect and ±100 for the full control effect; nearly all actives have a fitted effect of over 75% in size
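Using a bead-based AlphaScreen, monomethylated H3K9 product from 2 h room-temperature reactions (G9a 20 nM, peptide 500 nM, SAM 20 uM) was detected with 0.5 ug/mL rabbit anti-H3K9me1 antibody.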
JMJD2A Tudor: qHTS Assay for Inhibitors of JMJD2A-Tudor Domain | 390,000 tested, 4.4% active | AlphaScreen JMJD2A-Tudor / H3K4me3 peptide binding | Lysine-specific demethylase 4A (Homo sapiens), O75164 | Potency, µM (top dose mostly 114 µM), without a hit: top-dose activity change, negative = inhibition, actives largely listed as inhibitors | AID 504339, 2011; also: potency is read from the fitted curve at half-maximal effect; % is scaled to controls: 0 for no effect and ±100 for the full control effect; nearly all actives have a fitted effect of over 50% in size
12-hLO 8HQ R1: Cuvette-Based Assay for Inhibitors of 12-hLO (12-human lipoxygenase): 8HQ Series - Round 1. shares compounds with BAZ2B inh. purified 12-hLO, cuvette UV 234 nm product formation. Potency, µM, most hits filed as inhibitors. 35 tested, 60% active;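 active = compounds that slowed 12-hLO product formation enough to yield a measured IC50 potency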
KDM4E inh: Inhibitors of Human Jumonji Domain Containing 2E (JMJD2E): 8HQs - Round 1; 130 tested, 89% active; Potency, µM (series often up to 57 µM), for inactives: top-dose activity, negative = inhibition, most hits filed as inhibitors; shares compounds with BAZ2B inh; JMJD2E demethylase, FDH-coupled NADH fluorescence (FDH is formaldehyde dehydrogenase)
ME-1 prolif: qHTS Assay for Compounds Blocking the Interaction Between CBF-beta and RUNX1 for the Treatment of Acute Myeloid Leukemia: ME-1 cellular proliferation; shares compounds with BAZ2B inh; 140 tested, 20% active; Potency, µM (titrated, usually from 56.1 µM), inactives show top-dose activity change, negative = inhibition, usual class: inhibitors; ME-1 cell proliferation, ATP luminescence, 48 h; AID 504370, 2011
* hit, by the source's call; ? = inconclusive; nt = not tested or not shown; [ ] = dose if it differs, or a comment. A selection: hits, their analogues and other compounds. The true share with any hit is near 11%. Unless noted, calls follow the shape of the dose curve; as a rule, active = well fitted curve in the direction sought with a large enough effect; inconclusive = small, poorly fitted or top-dose-only effect, or another doubt; inactive = no such curve, though single readings can be large; an effect the other way counts as inactive or inconclusive.

SMILES	HP1b binding inh	VDR inh	PLK1 PBD block	BAZ2B inh	G9a block	JMJD2A Tudor	ME-1 prolif	others
CCN(CC)c1ccc2cc(-c3nc4sc5c(c4c(=O)[nH]3)CCC(C(C)(C)C)C5)c(=O)oc2c1 (stereo not drawn)	-8.4%	2.9%	nt	-12.2%	-24.8%[59 µM]	-12.8%	nt
O=c1c(-c2cc(O)c(O)c(O)c2)coc2cc(O)c(O)c(O)c12	nt	14.1µM*	nt	nt	-146.5%[2.33 µM]	nt	16.0%
O=C(c1cc2ccccc2oc1=O)N(Cc1ccccc1F)C1CCS(=O)(=O)C1 (stereo not drawn)	25.6%	0.5%	-6.2%	-20.0%	16.4%	0.7%	nt
c1ccc(-c2ccc(-c3ccccn3)nn2)nc1	nt	nt	nt	2µM*	?	nt	17.8µM*
COC(=O)C1=C(C)N(C)C(C)=C(C(=O)OC)C1c1ccccc1C	23.3%	18.0%	-0.6%	-2.5%	-6.3%	-3.3%	nt
CCOC(=O)CC(NC(=O)c1cc2cc(Cl)ccc2oc1=O)c1ccc(C)cc1 (stereo not drawn)	18.7%	7.2%	nt	-11.6%	-6.9%[59 µM]	-5.6%	nt
O=C(O)c1cn2c3c(ccc(Cl)c3c1=O)OCC2	15.8%	-26.1%	?	-13.1%	?	?	nt
O=C(COC(=O)c1cccs1)NCC1CCCCC1	21.4%	-15.2%	-6.3%	3.7%	-2.6%	-3.0%	nt
CSc1ncc(Cl)c(C(=O)N(C)c2ccccc2)n1	45.3%	19.6%	nt	-17.0%	2.6%[59 µM]	2.4%	nt
CCCC(=O)NC(c1cccs1)c1cc([N+](=O)[O-])c2cccnc2c1O (stereo not drawn)	-6.6%	-22.1%	-16.9%	7.94µM*	?	14.1µM*	?
COc1ccc(S(=O)(=O)N(CC(=O)NC2CC2)c2ccc(C)cc2)cc1	29.5%	11.5%	-0.3%	-10.0%	nt	6.9%	nt
CCC(=O)NC(c1cccs1)c1cc(Br)c2cccnc2c1O (stereo not drawn)	nt	nt	nt	70.8µM*	-34.2%[12.7 µM]	nt	nt	12-hLO 8HQ R1=14µM*;KDM4E inh=20.4µM*
Oc1csc(Cc2nc(-c3ccccc3F)cs2)n1	43.4%	9.9%	-12.1%	-3.0%	?	-21.7%	0.9%[25.6 µM]
CC1CN(C(=O)CCS(=O)(=O)c2ccccc2)CC(C)O1 (stereo not drawn)	11.9%	-2.4%	-6.0%	11.1%	29.7%[59 µM]	-6.8%	nt
O=C(NCCc1ccccc1)c1cccc(Br)n1	nt	-11.6%	nt	nt	-2.1%	nt	-12.9%
Cc1cccc(C)c1NC(=S)N(CCN(C)C)C(C)c1ccccn1 (stereo not drawn)	8.6%	-3.0%	1.8%	nt	-15.5%	-21.4%	-11.3%[25.6 µM]
c1ccc(-c2nnc(-c3ccccn3)nc2NC2CCCCC2)cc1	18.8%	-6.4%	0.0%	1.78µM*	-3.9%	3.16µM*	7.08µM*
NCC(=O)Nc1ccc(Cl)cc1C(=O)c1ccc[nH]1	37.8%	-11.1%	1.2%	?	25.1µM*	-12.0%	4.86µM*
COc1ccccc1-n1cnnc1SC(C)C(=O)NCC1CCCO1 (stereo not drawn)	3.7%	13.4%	-5.2%	4.0%	31.8%[12.7 µM]	-9.5%	nt
CCCCCCCC/C=C\CCCCCCCC(N)=O	nt	-1.7%	nt	nt	28.3%[59 µM]	nt	nt
COc1cc(-c2ccno2)ccc1S(=O)(=O)N1CCN(c2cc(C)ccc2C)CC1	15.6%	6.0%	nt	-12.5%	-35.9%[59 µM]	-20.3%	nt
CC(C)C(NS(=O)(=O)c1cccs1)C(=O)NCc1ccc2c(c1)OCO2 (stereo not drawn)	52.0%	-25.5%	-0.5%	-4.8%	-28.4%[59 µM]	-5.7%	nt
Cc1ccc(C)c(NC(=O)CCc2nnc3ccc(N4CCCCC4)nn23)c1	24.2%	18.7%	5.0%	-2.0%	-5.5%	-8.3%	nt
Nc1nc(-c2ccccc2)c(N=Nc2cccc3ccccc23)s1	?	3.7%	2.7%	8.91µM*	10µM*	11.2µM*	-10.4%[25.6 µM]
CC(=O)NC(c1ccco1)c1cc(Br)c2cccnc2c1O (stereo not drawn)	nt	nt	nt	28.2µM*	7.8%[12.7 µM]	nt	nt	12-hLO 8HQ R1=2µM*;KDM4E inh=28.9µM*
Nc1nc(-c2ccccc2)c(N=Nc2ccccc2Cl)s1	17.8µM*	1.2%	-4.9%	10µM*	10µM*	12.6µM*	-13.9%[25.6 µM]
O=C(O)C1=CC(=C(c2ccc(O)c(C(=O)O)c2)c2ccc(O)c(C(=O)O)c2)C=CC1=O	nt	8.91µM*	nt	1.12µM*	1.12µM*	nt	-12.6%
COc1cccc2c1Oc1ncccc1N(C(=O)CCC(=O)NC(C)C)C2	29.1%	4.7%	nt	-6.8%[57.1 µM]	-0.7%[59 µM]	1.3%	nt

High-throughput results: PubChem, National Center for Advancing Translational Sciences (NCATS)
